Data from PubChem BioAssay (EPA / NIEHS).
Records with an inconclusive call do not appear. Activity calls are given as the source filed them. Rule for the calls, unless noted: active = hit-call score of the fitted dose curve at least 0.9, where 1 is the maximum; inactive = score below 0.9.

Tests used:
[1] = CCTE_Shafer_MEA_acute_cross_correlation_area: CCTE's Neural Acute Assay for Area of Cross Correlation, Shafer Lab (AID 2284024);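 note: area under pooled inter-electrode spike cross-correlation near zero lag as percent change from own baseline; curves fitted for loss of cross-correlation area so actives lower synchrony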
Summary of the method: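 Plates equilibrated 20 min at 37 C, then 40 min baseline was recorded, compound was added (0.03-40 uM), and a further 40 min was recorded. Wells needed ≥10 active electrodes (≥5 spikes/min) on exposure day.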

[2] = CCTE_Shafer_MEA_acute_cross_correlation_HWHM: CCTE's Neural Acute Assay for Cross Correlation at Half Width at Half Maximum, Shafer Lab (AID 2284026);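 note: percent change per well from pre-dose baseline in spike cross-correlogram half width; hits are a decrease in cross-correlogram half width relative to DMSO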
Summary of the method: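 Rat cortical neuron cultures on microelectrode arrays were equilibrated 20 min at 37 C, recorded 40 min at baseline, then 40 min after compound addition (0.03-40 uM, ≥3 wells). Spikes were detected at 8x rms noise after 300-5000 Hz band-pass filtering.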

[3] = CCTE_Shafer_MEA_acute_synchrony_index: CCTE's Neural Acute Assay for Synchrony, Shafer Lab (AID 2284027);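 note: network synchrony index of spontaneous spiking in primary rat cortical neurons on MEAs; fitted for loss of signal so actives lower synchrony relative to DMSO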
Summary of the method: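 Primary rat cortical neurons on 48-well MEAs, dosed at 0.03–40 uM on DIV 13 or 15. Spikes are recorded for 40 min at 37C before and after exposure, and synchrony index (0–1) is expressed as percent change from baseline per well.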

[4] = CCTE_Shafer_MEA_dev_firing_rate_mean: CCTE's Neural Network Formation Assay for Mean Firing Rate, Shafer Lab (AID 2284031);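 for AC50: curve fitted for loss of firing so AC50 reflects decreased mean firing rate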
Summary of the method: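 Primary rat cortical neurons on 48-well MEA plates, exposed from plating day 0 with dosing renewed on DIV 5 and 9. Mean well firing rate over active electrodes, recorded days 5, 7, 9, 12, summarised as trapezoidal AUC.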

[5] = CCTE_Shafer_MEA_dev_per_burst_spike_percent: CCTE's Neural Network Formation Assay for Percent of Spikes in a Burst, Shafer Lab (AID 2284032);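 for AC50: fitted as a decrease in burst spike percentage below DMSO baseline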
Summary of the method: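 Rat primary cortical neurons on 16-electrode MEA wells, dosed from plating day 0 for 12 days with renewal on DIV 5 and 9; spikes-in-bursts percentage averaged over bursting electrodes, collapsed as AUC across days 5, 7, 9, 12; loss direction versus DMSO.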

[6] = CCTE_Shafer_MEA_dev_active_electrodes_number: CCTE's Neural Network Formation Assay for Number of Active Electrodes, Shafer Lab (AID 2284040; active = hit-call score of the fitted dose curve at least 0.9, where 1 is the maximum;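 for AC50: potency for loss of active electrodes versus DMSO so lower counts are hits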)
Summary of the method: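 Primary rat cortical neurons on 16-electrode MEA wells, exposed from day 0 through day 12 with compound renewed at DIV 5 and 9 feeds. Active electrodes (mean firing ≥5 spikes/min) counted at DIV 5, 7, 9, 12; trapezoidal AUC across days, loss-of-signal versus DMSO.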

[7] = CCTE_Shafer_MEA_dev_burst_rate: CCTE's Neural Network Formation Assay for Burst Rate, Shafer Lab (AID 2284042);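 for AC50: potency for loss of burst rate below DMSO control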
Summary of the method: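 Cells plated, treated day 0; recorded DIV 5, 7, 9, 12; fed and re-treated DIV 5, 9. Endpoint: bursts per recording time, active-electrode well mean, trapezoidal AUC, fitted in decreasing direction against DMSO baseline.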

[8] = CCTE_Shafer_MEA_dev_per_burst_interspike_interval: CCTE's Neural Network Formation Assay for Burst Interspike Interval, Shafer Lab (AID 2284044);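 note: mean spike spacing inside bursts as AUC over recordings on days 5 7 9 12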;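 for AC50: potency for a decrease of within-burst interspike interval below DMSO level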
Summary of the method: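 Neurons from rat cortex plated onto PEI-coated MEA wells with laminin […] at 1.5 x 10^5 cells/well, then treated from day 0. Media and compound fully replaced on DIV 5 and 9. Extracellular spontaneous firing recorded four times; interspike interval per burst summarised as AUC.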

[9] = CCTE_Shafer_MEA_dev_interburst_interval_mean: CCTE's Neural Network Formation Assay for Mean Interburst Interval, Shafer Lab (AID 2284046);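 note: well-mean interburst interval of bursting electrodes as AUC over four recording days; curve fitted for decrease in interburst interval relative to DMSO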
Summary of the method: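 Developing rat cortical networks on 48-well MEAs receive compound from the day of plating. Burst intervals from each active electrode are averaged per well, and AUC over the recording days is fitted in the negative direction against DMSO.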

[10] = CCTE_Shafer_MEA_dev_inter_network_spike_interval_mean: CCTE's Neural Network Formation Assay for Mean Inter-network Spike Interval, Shafer Lab (AID 2284047)
Summary of the method: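 Rat cortical cultures, 1.5 x 10^5 cells/well on 48-well MEA plates; continuous exposure days 0–12, medium and compound refreshed DIV 5, 9. Mean time between consecutive network-spike peaks; AUC across DIV 5/7/9/12; DMSO baseline, negative fitting direction.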

[11] = CCTE_Shafer_MEA_dev_network_spike_peak: CCTE's Neural Network Formation Assay for Mean Number of Electrodes in Network Spike, Shafer Lab (AID 2284049);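 for AC50: fitted for loss of signal meaning fewer electrodes in network spikes than DMSO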
Summary of the method: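 Continuous 12-day exposure of rat cortical cultures, starting at plating, on MEA plates. Endpoint: electrodes participating in network-spike peaks, AUC across DIV 5–12, DMSO as negative control.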

[12] = CCTE_Shafer_MEA_dev_spike_duration_mean: CCTE's Neural Network Formation Assay for Mean Spike Duration, Shafer Lab (AID 2284051);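 note: mean network spike duration pooled as area under curve over DIV 5 to 12 recordings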;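 for AC50: potency for a decrease in mean network spike duration versus DMSO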
Summary of the method: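 Readout is the average length of network spikes, clustered firing across electrodes, summed over DIV 5, 7, 9 and 12 as area under the curve. Neurons from rat cortex developed networks on MEA plates under continuous 12-day exposure.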

[13] = CCTE_Shafer_MEA_dev_network_spike_duration_std: CCTE's Neural Network Formation Assay for Standard Deviation of Network Spike Duration, Shafer Lab (AID 2284052);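 note: area under curve of spike duration SD across recording days 5 to 12; hits are decreases in network spike duration SD versus DMSO vehicle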
Summary of the method: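 Read-out is the trapezoidal area-under-the-curve across recordings made on days 5, 7, 9 and 12, fitted in the negative direction against DMSO baseline. Neurons were primary rat cortical cells treated from day 0, with treatment renewed at each feed.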

[14] = CCTE_Shafer_MEA_dev_per_network_spike_spike_number_mean: CCTE's Neural Network Formation Assay for Mean Number of Spikes in a Network Spike, Shafer Lab (AID 2284053);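 for AC50: fitted as decrease in spikes per network spike relative to DMSO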
Summary of the method: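 Continuous twelve-day exposure of developing rat cortical networks grown over 16 microelectrodes per well; spontaneous firing is captured at four time points, and the per-network-spike spike number is integrated over development by trapezoidal AUC.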

[15] = CCTE_Shafer_MEA_dev_per_network_spike_spike_percent: CCTE's Neural Network Formation Assay for Percent of Spikes in a Network Spike, Shafer Lab (AID 2284054)
Summary of the method: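 Primary rat cortical neurons on 16-electrode MEA wells (PEI-coated, laminin at plating), exposed from day 0 with renewal at DIV 5 and 9; spikes within 0.05 s of network-spike peaks over total spikes, AUC across days 5, 7, 9, 12.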

[16] = target: Estrogen receptor (Homo sapiens) (UniProt P03372); assay: CCTE_Deisenroth_AIME_384WELL_LUC_Active: CCTE's 384-well Estrogen Receptor Transactivation Assay with AIME metabolic competence (ERTA luciferase; metabolism positive), Deisenroth Lab (AID 2284030; active = hit-call score of the fitted dose curve at least 0.9, where 1 is the maximum)
Summary of the method: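 AIME metabolism-positive mode: chemicals 0.002 - 200 uM, 2 h with alginate-bound PB/BNF-induced rat S9 → medium to VM7Luc4E2 ERTA, 24 h → luciferase. Positive fit vs 17beta-estradiol; n=4 typical.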

[17] = target: Estrogen receptor (Homo sapiens) (UniProt P03372); assay: CCTE_Deisenroth_AIME_384WELL_LUC_Inactive: CCTE's 384-well Estrogen Receptor Transactivation Assay without AIME metabolic competence (ERTA luciferase; metabolism negative), Deisenroth Lab (AID 2284038; active = hit-call score of the fitted dose curve at least 0.9, where 1 is the maximum;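 note: hits raise estrogen receptor luciferase signal so potencies reflect agonists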)
Summary of the method: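 Metabolism-negative mode: chemicals (10-point, 0.002–200 uM) held 2 h with alginate-water microspheres, then conditioned medium applied to VM7Luc4E2 cells for 24 h. Luciferase induction referenced to 17beta-estradiol.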

[18] = target: Estrogen receptor (Homo sapiens) (UniProt P03372); assay: CCTE_Deisenroth_AIME_384WELL_LUC_Shift: CCTE's 384-well Estrogen Receptor Transactivation Assay with AIME metabolic competence data shift (ERTA luciferase; difference in metabolism positive and negative), Deisenroth Lab (AID 2284041);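 note: shift is response with S9 minus without S9 so positive means metabolism raised ER signal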
Summary of the method: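 Here, parent compounds undergo 2 h phase I metabolism by PB/BNF-induced rat S9 before 24 h transactivation in VM7Luc4E2 cells; the curve models S9-positive minus S9-negative response over a 10-point series.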

[19] = CCTE_Deisenroth_AIME_384WELL_CTox_Active: Cytotoxicity Assessment (CTOX) in CCTE's 384-well Estrogen Receptor Transactivation Assay with AIME metabolic competence (metabolism positive), Deisenroth Lab (AID 2284037; active = hit-call score of the fitted dose curve at least 0.9, where 1 is the maximum;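 note: chemicals first conditioned 2 h by alginate-bound induced rat liver S9 before cells; activity means signal loss indicating cell death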)
Summary of the method: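 VM7Luc4E2 breast cells received medium pre-incubated 2 h with chemical over alginate microspheres holding induced male Sprague Dawley rat liver S9; viability read 24 h later by protease-substrate fluorescence. Loss of signal, bidirectional fit, 0.002–200 uM.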

Measured: AC50

Estrogen receptor (Homo sapiens), sequence (P03372 whole entry, looked up): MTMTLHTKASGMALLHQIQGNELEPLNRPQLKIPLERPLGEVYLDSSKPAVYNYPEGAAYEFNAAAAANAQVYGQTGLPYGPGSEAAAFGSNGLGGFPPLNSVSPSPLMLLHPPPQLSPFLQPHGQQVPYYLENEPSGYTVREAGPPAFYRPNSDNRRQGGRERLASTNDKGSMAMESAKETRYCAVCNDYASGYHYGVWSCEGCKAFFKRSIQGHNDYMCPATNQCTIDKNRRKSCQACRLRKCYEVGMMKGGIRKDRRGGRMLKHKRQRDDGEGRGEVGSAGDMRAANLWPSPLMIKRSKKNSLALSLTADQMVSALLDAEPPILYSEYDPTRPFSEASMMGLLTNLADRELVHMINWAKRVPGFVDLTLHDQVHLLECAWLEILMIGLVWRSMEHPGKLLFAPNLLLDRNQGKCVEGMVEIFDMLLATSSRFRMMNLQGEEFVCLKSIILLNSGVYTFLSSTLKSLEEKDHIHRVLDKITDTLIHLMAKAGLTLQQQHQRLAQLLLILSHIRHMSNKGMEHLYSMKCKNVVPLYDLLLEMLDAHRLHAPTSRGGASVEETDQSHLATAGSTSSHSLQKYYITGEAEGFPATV

ClC1=C(Cl)C2(Cl)C3C(Cl)C(Cl)CC3C1(Cl)C2(Cl)Cl (configuration not stated)
active: [2] 4.29 µM | [3] 0.283 µM | [4] 4.35 µM | [5] 6.7 µM | [6] 5.54 µM | [7] 7.48 µM | [8] 3.93 µM | [9] 7.68 µM | [11] 6.76 µM | [12] 7.67 µM | [14] 7.75 µM | [15] 7.62 µM
inactive: [1] | [10] | [13]

CC(Cl)(Cl)C(=O)O
inactive: [1] | [2] | [3] | [16] | [17] | [18]

CCCCc1ccc(O)cc1
inactive: [18]
active: [16] 26.1 µM | [19] 158 µM | [17] 20.2 µM

CCCCN(CCCC)SN(C)C(=O)Oc1cccc2c1OC(C)(C)C2
inactive: [16] | [19] | [17] | [18]

CC(C)(C)OOC(C)(C)C
inactive: [16] | [19] | [17] | [18]

OCC1CO1 (configuration not stated)
inactive: [16] | [19] | [17] | [18]

COP(=O)(CCC(=O)NCO)OC
inactive: [1] | [2] | [3]

CCOP(=S)(Oc1ccc([N+](=O)[O-])cc1)c1ccccc1 (configuration not stated)
active: [16] 19.6 µM | [17] 15.5 µM
inactive: [1] | [2] | [3] | [18]

CCN(CC)c1ccccc1
inactive: [16] | [19] | [17] | [18]

CCC1(c2ccccc2)C(=O)N=C(O)NC1=O (configuration not stated)
not listed: [16] | [17] | [18] | [19]
inactive: all other assays above

CCCCOCC1CO1 (configuration not stated)
active: [16] 77.3 µM | [17] 19.9 µM | [18] 8.76 µM
inactive: [19]

O=[N+]([O-])c1ccccc1
inactive: [16] | [19] | [17] | [18]

CCCCC(CC)COP(=O)(Oc1ccccc1)Oc1ccccc1 (configuration not stated)
active: [2] 10.3 µM | [3] 22.1 µM | [16] 34.1 µM | [11] 1.67 µM
inactive: all other assays above

CCOC(=O)c1ccccc1C(=O)OCC
inactive: [16] | [19] | [17]
active: [18] 45.2 µM

CCC(C)(C)c1ccc(O)cc1
inactive: [1]
active: [2] 9.35 µM | [3] 8.24 µM | [16] 7.31 µM | [17] 1.52 µM | [18] 0.0296 µM

COCCOCCO
inactive: [1] | [2] | [3] | [16] | [17] | [18]

CCCCc1ccccc1
inactive: [16] | [19] | [17] | [18]
